Screening results deposited in PubChem by University of Kansas High Throughput Screening Laboratory.
mHTT CaM bind: mHTT-calmodulin interaction abrogation; inhibition, % at 15 µM; 3.6% of 190,000 active; AlphaScreen His-mHTT/GST-CaM binding, luminescence; AID 1671202
Pf apPOL inh: Pf-apPOL DNA polymerase inhibition; Recombinant Pf-apPOL, molecular beacon fluorescence, 1.5 h; inhibition, % at 10 µM; 0.25% of 210,000 active
Each line names hits and unclear results; the compound was inactive in the other large screens. Most compounds without a hit are left out; they make up all but 3.6% or so of the library. Rule as the data show it: active = inhibition above about 50%; inactive = the rest.

COc1ccccc1C1CC(c2cc(Cl)ccc2O)=NN1 (stereo not drawn)	none
CCn1c(/C=C/c2cccnc2)nc2ccccc2c1=O	mHTT CaM bind 100
CN(C)c1ccc(C2C=C(c3ccc(Cl)cc3)Nc3ncnn32)cc1 (stereo not drawn)	none
Cc1cc(OCC(=O)N2N=C(c3ccccc3)CC2(O)C(F)(F)F)ccc1Cl (stereo not drawn)	mHTT CaM bind 100
COCC(=O)Nc1cc(OC)ccc1OC	none
COc1cccc2c1NC(c1ccc(Cl)cc1)C1CC=CC21 (stereo not drawn)	mHTT CaM bind 59
Cn1c(SCC(=O)n2c3c(c4ccccc42)CCCC3)nnc1-c1ccc(N)cc1	none
COC(=O)c1ccc(N2C(c3cccc(OC)c3)=Cc3ccc(F)cc3C2c2c(C)[nH]c3ccccc23)cc1 (stereo not drawn)	none
O=C(C1CCN(CC2CCCCC2)CC1)N1CCc2ccccc2C1	none
COc1ccc(C2C(C(=O)Nc3cccc(C)n3)c3ccccc3C(=O)N2C2CCCCC2)cc1 (stereo not drawn)	none
COc1ccc(C2C(C(=O)N3CCOCC3)c3cc(OC)c(OC)cc3C(=O)N2C)cc1OC (stereo not drawn)	none
COC(=O)Cc1cc(OC)c(OC)cc1[N+](=O)[O-]	none
CCn1cc(CN2CCC(C(=O)NCc3ccccn3)CC2)c2cc(Cl)ccc21	none
CSc1ccc(CNC(=O)CN2C(=O)CCCc3ccccc32)cc1	none
Cc1noc(-c2cccnc2)c1C(=O)N1CCC(Cc2ccccc2)CC1	none
CC(=NCCCN1CCOCC1)c1c(-c2ccccc2)[nH]n(-c2nc3ccccc3s2)c1=O	mHTT CaM bind 51.0
COc1ccc(C(=O)Nc2cccc(SC)c2)cc1	none
Cc1cccn2c(=O)cc(OCC(=O)c3ccc4c(c3)NC(=O)CO4)nc12	none
O=C(c1cccs1)N1CCN(c2nc(CN3CCCCC3)cs2)CC1	none
COc1cccc(/C=C2/SC(=Nc3ccccc3Cl)NC2=O)c1	mHTT CaM bind 52
COc1cc(CSc2nc(CC(=O)NCc3cccs3)cs2)cc(OC)c1	none
O=C(NCc1ccc(OCc2ccccc2)cc1)C(=O)NCc1cccs1	none
CC(=O)C1=C(C)NC(SCC(=O)c2cccc([N+](=O)[O-])c2)=C(C#N)C1c1ccc(Cl)cc1 (stereo not drawn)	mHTT CaM bind 55.5
N#Cc1c(NC(=O)CCC2CCCC2)sc2c1CCCCCC2	none (no result: Pf apPOL inh)
CCc1ccc(-c2nc3cc(NC(=O)COc4ccc(OC)cc4)ccc3o2)cc1	none
O=[N+]([O-])c1ccc(-c2nc(NCc3ccco3)c3ccccc3n2)cc1	none
COc1cc2c(cc1OC)C(C(=O)Nc1ccc(F)cc1)C1c3ccccc3CCN1C2=O (stereo not drawn)	none
COC(=O)c1ccc(C(=O)NC(C)Cc2ccco2)cc1 (stereo not drawn)	none
CC(C)S(=O)(=O)c1ccc(CC(=O)NCC(O)c2ccc(C(F)(F)F)cc2)cc1 (stereo not drawn)	none
O=[N+]([O-])c1ccc2oc3c(c2c1)CCCC3	none
COc1ccc(C2/C=C\CN(C(=O)C3CCCC3)CC(=O)N2Cc2ccc(F)cc2)cc1 (stereo not drawn)	mHTT CaM bind 63
COc1ccc(CNS(=O)(=O)c2ccc3nc(-c4ccccc4)[nH]c3c2)cc1	none
CC1=CC(=O)C(C(C)C)=CC1=NC(=O)c1ccc(C)cc1	mHTT CaM bind 60
NC(=O)c1ccc(N=c2oc3c(Cl)cc(Cl)cc3cc2C(N)=O)cc1	none
O=C(C1CCN(CC2CC=CCC2)CC1)N1CCCC1 (stereo not drawn)	none
O=C(O)Cc1csc(SCC(=O)Nc2ccc(F)cc2)n1	none
O=C(c1ccc(F)c(F)c1)N1CCN(c2cc(N3CCCC3)c(F)cc2[N+](=O)[O-])CC1	none
O=C(O)c1cc([N+](=O)[O-])c(N2CCN(c3cccc(C(F)(F)F)c3)CC2)c([N+](=O)[O-])c1	Pf apPOL inh 84
COc1ccc(-c2cc(O)cc3sc(=O)oc23)cc1	mHTT CaM bind 74
Cc1cccc(-c2noc(-c3ccc(NCc4ccccc4)nc3)n2)c1	none
N#Cc1ccc(C(=O)N2CCC(c3nc(CCNC(=O)C4CCC4)cs3)CC2)cc1	none
COC(CNC(=O)c1cnn2c(C)c(Cc3ccccc3)c(C)nc12)OC	none
CCOc1ccc(-c2[nH]ncc2CN2CCCC2c2cc(CC)no2)cc1 (stereo not drawn)	none
CC(O)c1nc2ccccc2n1Cc1ccccc1 (stereo not drawn)	none
O=C(c1cc2cn(C3CC3)cc2s1)N1CCN(Cc2ccc3c(c2)OCO3)CC1	mHTT CaM bind 63
CC(C)NC(=O)Cn1cccc1-c1nc(-c2ccccc2)cs1	none
CCC(C)(C)C(=O)N1CCC(CCOCc2ccc(F)cc2)CC1	none
Cc1cc(I)c(O)c(C=Nc2cc(C)ccc2O)c1	none
Cc1ccc(N2CC(C(=O)NCc3[nH]nc4ccccc34)CC2=O)cc1 (stereo not drawn)	none
COc1cc(C2C(C#N)=C(N)OC(C)=C2C(C)=O)c([N+](=O)[O-])cc1OC (stereo not drawn)	mHTT CaM bind 57
Cc1cccnc1NS(=O)(=O)c1ccc2[nH]c3c(c2c1)CCCC3	none
O=C1NC(=S)N/C1=C/c1ccc(-c2ccc3c(c2)C(=O)NC3=O)o1	mHTT CaM bind 55 (no result: Pf apPOL inh)
O=C(Cn1[nH]c2c(cnc3ccc(Cl)cc32)c1=O)Nc1cccc(F)c1	mHTT CaM bind 90.0
Cc1cc(C)c(S(=O)(=O)N=C2C=CC(=O)C(Br)=C2)c(C)c1	mHTT CaM bind 53
O=C(c1n[nH]c2c1CCCC2)N1CC2CC1CC2NS(=O)(=O)c1cccs1 (stereo not drawn)	none
COc1ccc(NC(=O)c2ccc(-c3ccc(Cl)cc3)o2)cc1OC	mHTT CaM bind 59.4
C=CCc1cccc(C2Nc3ccccc3C(=O)N2O)c1O (stereo not drawn)	Pf apPOL inh 57
COc1ccc(-c2c3c(=O)n(C)c(=O)n(C)c3cn2C2CCCCC2)cc1	Pf apPOL inh 67
CCc1cc(C2CCCN2C(=O)Nc2ccccc2OC)on1 (stereo not drawn)	none
COc1cc(C2C3=C(CCCC3=O)Nc3nc(SCc4ccccc4)nn32)cc(OC)c1OC (stereo not drawn)	none
COc1ccc(/C=C2/C(=O)N(c3ccc(Cl)c(Cl)c3)N=C2C)cc1Br	none
CC(C)c1nc(N2CCCC2=O)sc1C(=O)N1CCN(c2ccccc2F)CC1	mHTT CaM bind 55
COc1ccc(C=C2Oc3cc(OC(=O)C(C)C)ccc3C2=O)cc1OC	mHTT CaM bind 62
Cc1ccc(NC(=O)c2cn(C)c(=O)c3c2c2ccccc2n3C)cc1F	none
N#CC1=C(S)NC(O)(c2ccccc2)C([n+]2ccccc2)C1c1ccccc1Br (stereo not drawn)	mHTT CaM bind 77
CCOc1ccc(CNS(=O)(=O)c2ccc3[nH]c4c(c3c2)CCCC4)cc1OC	mHTT CaM bind 59
COc1cc2c(cc1OC)CN(C(=O)C(c1ccccc1)n1cccc1)CC2 (stereo not drawn)	mHTT CaM bind 65
CS(=O)(=O)c1cccc(-c2nnc(NC(=O)C3c4ccccc4Oc4ccccc43)o2)c1	mHTT CaM bind 99
CCN1CCC2(CC1)N=C(c1ccc(C)cc1)CC(c1cccc(OC)c1O)N2 (stereo not drawn)	none
Cc1cc2c(C(C)C)c(O)c(O)c(C=NCSN)c2c(O)c1-c1c(C)cc2c(C(C)C)c(O)c(O)c(C=NCSN)c2c1O	mHTT CaM bind 100 (no result: Pf apPOL inh)
Cc1ccc(C(O)CN2CCN(c3cccc(C)c3)CC2)cc1 (stereo not drawn)	none
Oc1ccccc1-c1cc(-c2ccc(Br)cc2)n[nH]1	none
